# Results taken from PubChem BioAssay AID1159580 (chemical genetic matrix, 2015).
# About 2,000 (36%) of roughly 5,500 compounds were called active. Roughly 18% stayed inconclusive and do not appear here. Some of the results follow. Values without a mark were called inactive. Cut-off read from the data, not from the text of the source: active = normalized growth mostly below about 0.91 (no sharp cut-off); inconclusive = no clear call, values can overlap the other calls; inactive = mostly above about 0.92.
# Assay: chemical genetic growth profiling, strain panel (AID 1159580);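 note: tested at 20 µM; growth read once vehicle control cultures reached saturation at 30 °C; 1 = growth at the plate median or of vehicle wells; lower values mean less growth of the strain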
# Conditions: S. cerevisiae deletion strains, growth OD
structure (smiles),measurement,setting,value
O=c1c(-c2ccccc2)c(O)c2cccc3c4c(n1c23)CCCC4,normalized growth,"locus YAR019C, strain CDC15, stronger effect = lower value",0.935
same,normalized growth,"locus YBL105C, strain PKC1, stronger effect = lower value",0.939
same,normalized growth,"locus YBR135W, strain CKS1, stronger effect = lower value",0.926
same,normalized growth,"locus YBR136W, strain MEC1, stronger effect = lower value",0.934
same,normalized growth,"locus YBR160W, strain CDC28, stronger effect = lower value",0.958
same,normalized growth,"locus YDL017W, strain CDC7, stronger effect = lower value",0.94
same,normalized growth,"locus YDL028C, strain MPS1, stronger effect = lower value",0.944
same,normalized growth,"locus YDL101C, strain DUN1, stronger effect = lower value",0.973
same,normalized growth,"locus YDL108W, strain KIN28, stronger effect = lower value",0.924
same,normalized growth,"locus YDL132W, strain cdc53, stronger effect = lower value",0.939
same,normalized growth,"locus YDL214C, strain PRR2, stronger effect = lower value",0.39 (active)
same,normalized growth,"locus YDR052C, strain DBF4, stronger effect = lower value",0.957
same,normalized growth,"locus YDR054C, strain cdc34, stronger effect = lower value",0.823 (active)
same,normalized growth,"locus YDR226W, strain ADK1, stronger effect = lower value",0.94
same,normalized growth,"locus YDR477W, strain SNF1, stronger effect = lower value",0.342 (active)
same,normalized growth,"locus YER123W, strain YCK3, stronger effect = lower value",0.304 (active)
same,normalized growth,"locus YER133W, strain GLC7, stronger effect = lower value",0.459 (active)
same,normalized growth,"locus YFL009W, strain cdc4, stronger effect = lower value",0.929
same,normalized growth,"locus YFL029C, strain CAK1, stronger effect = lower value",0.934
same,normalized growth,"locus YFR003C, strain YPI1, stronger effect = lower value",0.952
same,normalized growth,"locus YFR019W, strain FAB1, stronger effect = lower value",0.233 (active)
same,normalized growth,"locus YFR028C, strain CDC14, stronger effect = lower value",0.927
same,normalized growth,"locus YGR040W, strain KSS1, stronger effect = lower value",0.439 (active)
same,normalized growth,"locus YGR052W, strain FMP48, stronger effect = lower value",0.266 (active)
same,normalized growth,"locus YGR092W, strain DBF2, stronger effect = lower value",0.172 (active)
same,normalized growth,"locus YHR030C, strain SLT2, stronger effect = lower value",0.139 (active)
same,normalized growth,"locus YHR079C, strain IRE1, stronger effect = lower value",0.182 (active)
same,normalized growth,"locus YHR082C, strain KSP1, stronger effect = lower value",0.186 (active)
same,normalized growth,"locus YHR205W, strain SCH9, stronger effect = lower value",0.314 (active)
same,normalized growth,"locus YIL147C, strain SLN1, stronger effect = lower value",0.917
same,normalized growth,"locus YJL095W, strain BCK1, stronger effect = lower value",0.272 (active)
same,normalized growth,"locus YJL128C, strain PBS2, stronger effect = lower value",0.906
same,normalized growth,"locus YJL157C, strain FAR1, stronger effect = lower value",0.243 (active)
same,normalized growth,"locus YJR016C, strain ILV3, stronger effect = lower value",0.926
same,normalized growth,"locus YJR066W, strain TOR1 (second series), stronger effect = lower value",0.336 (active)
same,normalized growth,"locus YJR066W, strain TOR1, stronger effect = lower value",0.26 (active)
same,normalized growth,"locus YKL048C, strain ELM1, stronger effect = lower value",0.485 (active)
same,normalized growth,"locus YKL067W, strain YNK1, stronger effect = lower value",0.414 (active)
same,normalized growth,"locus YKL101W, strain HSL1, stronger effect = lower value",0.323 (active)
same,normalized growth,"locus YKL193C, strain SDS22, stronger effect = lower value",0.934
same,normalized growth,"locus YKL203C, strain TOR2, stronger effect = lower value",0.283 (active)
same,normalized growth,"locus YLR113W, strain HOG1, stronger effect = lower value",0.26 (active)
same,normalized growth,"locus YLR133W, strain CKI1, stronger effect = lower value",0.376 (active)
same,normalized growth,"locus YLR403W, strain SFP1, stronger effect = lower value",0.263 (active)
same,normalized growth,"locus YML070W, strain DAK1, stronger effect = lower value",0.318 (active)
same,normalized growth,"locus YMR001C, strain CDC5, stronger effect = lower value",0.935
same,normalized growth,"locus YMR205C, strain PFK2 (second series), stronger effect = lower value",0.56 (active)
same,normalized growth,"locus YMR277W, strain FCP1, stronger effect = lower value",0.933
same,normalized growth,"locus YNL006W, strain LST8, stronger effect = lower value",0.932
same,normalized growth,"locus YNL020C, strain ARK1, stronger effect = lower value",0.282 (active)
same,normalized growth,"locus YNL161W, strain CBK1, stronger effect = lower value",0.944
same,normalized growth,"locus YNL183C, strain NPR1, stronger effect = lower value",0.278 (active)
same,normalized growth,"locus YNL207W, strain RIO2, stronger effect = lower value",0.95
same,normalized growth,"locus YNL222W, strain SSU72, stronger effect = lower value",0.939
same,normalized growth,"locus YNL307C, strain MCK1 (second series), stronger effect = lower value",0.167 (active)
same,normalized growth,"locus YOL078W, strain AVO1, stronger effect = lower value",0.927
same,normalized growth,"locus YOL136C, strain PFK27, stronger effect = lower value",0.195 (active)
same,normalized growth,"locus YOR061W, strain CKA2, stronger effect = lower value",0.249 (active)
same,normalized growth,"locus YOR119C, strain RIO1, stronger effect = lower value",0.382 (active)
same,normalized growth,"locus YOR231W, strain MKK1, stronger effect = lower value",0.25 (active)
same,normalized growth,"locus YOR329C, strain SCD5, stronger effect = lower value",0.948
same,normalized growth,"locus YPL031C, strain PHO85, stronger effect = lower value",0.246 (active)
same,normalized growth,"locus YPL153C, strain RAD53, stronger effect = lower value",0.305 (active)
same,normalized growth,"locus YPL204W, strain HRR25, stronger effect = lower value",0.273 (active)
same,normalized growth,"locus YPL209C, strain IPL1, stronger effect = lower value",0.944
same,normalized growth,"locus YPL256C, strain CLN2, stronger effect = lower value",0.228 (active)
same,normalized growth,"locus YPR025C, strain CCL1, stronger effect = lower value",0.952
same,normalized growth,"locus YPR106W, strain ISR1, stronger effect = lower value",0.93
same,normalized growth,"locus YPR111W, strain DBF20, stronger effect = lower value",0.94
same,normalized growth,"strain NNK1, stronger effect = lower value",0.732 (active)
same,normalized growth,"strain TSCII, stronger effect = lower value",0.918
